The results in this text go back to PubChem BioAssay.

Experiment [1] can be described thus: growth inhibition of DIPG glioma cells, dose response, cell-based, SU-DIPG-XVII, MIPE5.0, CellTiter-Glo, qHTS (AID 1347060).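 On AC50: cells exposed to compound for 48 hours before viability readout.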 The note with it: SU-DIPG-XVII viability, CellTiter-Glo ATP luminescence. (In general: In ATP-based viability assays light output follows the ATP content of the culture.)
Experiment [2] in a line: growth inhibition of DIPG glioma cells, dose response, cell-based, SU-DIPG-XIII, MIPE4.0, CellTiter-Glo, qHTS (AID 1347061; cut-off not given, nearly all actives have AC50 up to about 37 µM;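 further: cells exposed to compound for 48 hours before readout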). The settings on record: SU-DIPG-XIII viability, CellTiter-Glo ATP luminescence.
The nature of experiment [3]: growth inhibition of DIPG glioma cells, dose response, cell-based, JHH-DIPG-1, MIPE4.0, CellTiter-Glo, qHTS (AID 1347062; cut-off not given, nearly all actives have AC50 up to about 27 µM;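 on AC50: cells exposed to compound for two days before readout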). The settings on record: JHH-DIPG-1 viability, CellTiter-Glo ATP luminescence.
The nature of experiment [4]: growth inhibition of DIPG glioma cells, dose response, cell-based, SU-DIPG-IV, MIPE4.0, CellTiter-Glo, qHTS (AID 1347063; cut-off not given, nearly all actives have AC50 up to about 30 µM;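 further: compound exposure lasted 48 hours before the viability readout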). The settings on record: SU-DIPG-IV viability, CellTiter-Glo ATP luminescence.
Experiment [5] is described as follows: growth inhibition of DIPG glioma cells, dose response, cell-based, SU-DIPG-XIII, MIPE5.0, CellTiter-Glo, qHTS (AID 1347064; cut-off not given, nearly all actives have AC50 up to about 23 µM;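 on AC50: cells exposed to compound for 48 hours before the viability read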). The settings on record: SU-DIPG-XIII viability, CellTiter-Glo ATP luminescence.
The nature of experiment [6]: viability loss in pontine glioma line – cell-based, SU-DIPG-XXV, MIPE5.0, CellTiter-Glo, qHTS, dose response (AID 1347065).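 Further: cells exposed to compound for 48 hours before ATP readout.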 The settings on record: CellTiter-Glo ATP luminescence.
Experiment [7] in a line: JHH-DIPG-1 glioma cell viability, MIPE5.0 library, CellTiter-Glo luminescence, qHTS (AID 1347067).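 Further: cells exposed to compound for 48 hours before readout.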 The note with it: JHH-DIPG-1 glioma viability, CellTiter-Glo ATP luminescence.
Experiment [8] is described as follows: SU-DIPG-XXV glioma cell viability, MIPE5.0 library, qHTS (AID 1347068; cut-off not given, nearly all actives have IC50 up to about 30 µM). For orientation: Quantitative high-throughput screening tests each substance at several concentrations.
Experiment [9] can be described thus: SU-DIPG-VI glioma cell viability, MIPE4.0 library, CellTiter-Glo luminescence, qHTS (AID 1347066; cut-off not given, nearly all actives have AC50 up to about 30 µM;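 further: cells exposed to compound for 48 hours before readout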). The note with it: CellTiter-Glo ATP luminescence.
The nature of experiment [10]: modifiers of HSF1 nuclear foci, imaging, Selleck Cancer Library (AID 1347162; in the data active means plate-normalised HSF1 focus index below about 0.46). The settings on record: human cells, at 10 µM; SSMD: measured here: HSF1 foci SSMD mean; cell count: measured here: cell number; plate-normalised HSF1 focus index: stronger effect = lower value.
A short description of experiment [11]: sensitizers of A549 cells to miR-34 induction, primary screen, imaging, A549 dox-inducible miR-34, nuclei and caspase counts (AID 1347080;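 active means compounds whose cell count with miR-34 switched on is under 0.7 times the count with it off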). The note with it: A549 miR-34 inducible, Hoechst nuclei count, 48 h.
A short description of experiment [12]: survival rescue of mitochondrial mutant cells in low glucose, primary screen, MELAS cybrids, Rieske KO mouse fibroblasts, CellTiter-Glo (AID 1508586;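 active means mean z-score across replicates of 1.96 or higher in either the MELAS or the Rieske mutant cell line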;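 further: z relative to plate mean and SD of compound and empty wells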).
Experiment [13] is described as follows: LFS_MB_P medulloblastoma growth inhibition, cell-based, chromothripsis tumors, cisplatin or BGB combos (AID 1671449; in the data active means inhibition above about 80%;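 further: cells exposed for 96 hours; 0% = vehicle DMSO and 100% = killing by high DMSO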). The note with it: LFS_MB_P medulloblastoma cells.
Experiment [14] is described as follows: HDN33 neuroblastoma growth inhibition, cell-based, chromothripsis tumors, cisplatin or BGB combos (AID 1671450; in the data active means inhibition above about 80%;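 further: cells exposed to compound for four days; 0% = vehicle DMSO and 100% = cell killing by high DMSO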). The settings on record: HDN33 neuroblastoma cells, stronger effect = higher value.
Experiment [15] is described as follows: ICB984 medulloblastoma cell growth inhibition, synergistic combos for chromothripsis tumors, cisplatin or BGB combos (AID 1671451; call rule not given here;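 further: cells exposed for 96 hours before readout; 0% = vehicle DMSO and 100% = killing by high DMSO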). The note with it: ICB984 medulloblastoma cells, drug combinations, stronger effect = higher value.
Experiment [16] in a line: HTB85 osteosarcoma cell growth inhibition, synergistic combos for chromothripsis tumors, BGB or cisplatin IC20 combos (AID 1671453; in the data active means inhibition above about 80%;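 further: cells exposed for 96 hours before readout; 0% = vehicle DMSO and 100% = high DMSO killing control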). The note with it: HTB85 osteosarcoma cells, drug combinations, stronger effect = higher value.
Experiment [17] can be described thus: MDA-MB-436 breast carcinoma cell growth inhibition, synergistic combos for chromothripsis tumors, BGB or cisplatin combos (AID 1671458; call rule not given here;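 further: cells exposed for 96 hours; 0% = vehicle DMSO and 100% = killing by high DMSO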). The note with it: MDA-MB-436 breast carcinoma growth inhibition, drug combinations, stronger effect = higher value.
A short description of experiment [18]: growth inhibition of BT084 medulloblastoma cells, cell-based, ICGC_MB145, cisplatin and BGB IC40 combos (AID 1671461; in the data active means inhibition above about 80%;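 further: cells exposed to drugs for 96 hours; 0% = vehicle DMSO and 100% = high DMSO full killing control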). The note with it: drug combinations, stronger effect = higher value.
Experiment [19] in a line: growth inhibition of RCMB18 medulloblastoma cells, cell-based, cisplatin and BGB IC40 combos (AID 1671462; in the data active means inhibition above about 80%;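 further: cells exposed to compound for four days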). The note with it: stronger effect = higher value.
[20] abbreviates: stronger effect = lower value, cell number ratio, induced over uninduced.
Where [21] appears, read: measured here: relative caspase fold change +Dox/-Dox.
[22] abbreviates: measured here: total cells with miR-34 induction, stronger effect = lower value.
Where [23] appears, read: measured here: total cells without miR-34 induction.
Where [24] appears, read: MELAS cybrid survival, CellTiter-Glo 48 h, stronger effect = higher value.
The mark [25] stands for this setting: Rieske KO mouse fibroblast survival, CellTiter-Glo 72 h.

One may read the AC50 as the concentration at which the activity in the assay is half-maximal. By inhibition is commonly meant the relative decrease from the control value, in per cent.

Each structure is given as a SMILES string. Where “and” joins values, the source holds several entries; their conditions need not be identical. Equal values may be shown once. Results filed as inconclusive are left out. Calls of active or inactive are those of the source. Unless noted, cut-off not given; nearly all actives show AC50 up to about 26 µM.

`COc1nccc(-c2c(-c3ccc(F)cc3)ncn2C2CCNCC2)n1`: the outcome in experiment [1], in experiment [2], in [3], in [4], in experiment [5] and in [6] was inactive. The outcome in [7] and in experiment [8] was inactive.
Take `COc1ccc(CCN2CCN(CCCc3ccccc3)CC2)cc1OC`: the result in [1], in [2], in experiment [3], in [4], in experiment [5] and in experiment [9] was inactive. Besides, the compound was called inactive in [7] and in experiment [8]. This compound yielded an SSMD in [10] of 3.93. This compound came in with a cell count in experiment [10] of 6890. In addition, the plate-normalised HSF1 focus index in experiment [10] is 1.24 (inactive).
For `O=C1c2cccc(O)c2C(=O)c2c(O)cc(CO)cc21`, the result in [1], in experiment [2], in experiment [3], in experiment [4], in experiment [5] and in experiment [6] was inactive. Further, the result in [7] and in experiment [8] was inactive. The fold change was 0.954 (inactive) in [11] (setting [20]) and 0.691 in experiment [11] (setting [21]). The cell count is 7900 in [11] (setting [22]) and 8280 in [11] (setting [23]). Further, the z-score in [12] (setting [24]) was -0.27 (inactive); in [12] (setting [25]), 0.836.
With `O=C(CCCCCCNC(=O)c1cnc(N(c2ccccc2)c2ccccc2)nc1)NO`, the AC50 in experiment [1] is 7.42 µM (active); in [2], 23.5 µM (active); in experiment [3], 7.43 µM (active); in [4], 5.9 µM (active); in experiment [5] it was 4.17 µM (active); in experiment [6] it was 7.42 µM (active). In addition, the AC50 in experiment [7] was 8.33 µM (active). Besides, the fold change in [11] (setting [20]) is 0.909 (inactive); in experiment [11] (setting [21]), 0.469. For the same compound, the cell count in [11] (setting [22]) was found to be 4500; in [11] (setting [23]), 4950. The z-score was -0.658 (inactive) in experiment [12] (setting [24]) and 0.218 in experiment [12] (setting [25]). Further, the inhibition in experiment [13] (at 0.5 µM, stronger effect = higher value) was -14.5% (inactive) and -5.58% (inactive); in experiment [13] (measured here: combination with BGB IC20, at 0.005 µM) it was -18.6% and -24.1%; in experiment [13] (measured here: combination with BGB IC40, at 0.005 µM), -32.2% and -65.4%; in experiment [13] (measured here: combination with BGB IC40, at 0.05 µM), -41.9% and -39.4%; in [13] (measured here: combination with cisplatin, at 0.5 µM, stronger effect = higher value) it was -7.65% and 15.8%; in experiment [13] (measured here: combination with cisplatin, at 5 µM, stronger effect = higher value) it was 98.3% and 80%. Further, the inhibition in experiment [14] (BGB combo, at 5 µM) is 42.2% and -4.91%; in experiment [14] (at 0.5 µM), -11.3% (inactive) and -31.5% (inactive); in experiment [14] (cisplatin combo, at 5 µM), 48.9% and 1.35%; in [14] (measured here: with BGB IC20 combination, at 0.5 µM), -15.6% and -44.2%; in experiment [14] (measured here: with cisplatin IC20 combination, at 0.5 µM), -0.181% and -16.9%; in experiment [14] (single agent, at 5 µM), 58.6% and 19.5%. Moreover, the inhibition is -1.95% and -4.3% in experiment [15] (BGB IC20 combo, at 0.005 µM); -29.2% and -32% in experiment [15] (BGB IC40 combo, at 0.005 µM); 25.2% and 28% in experiment [15] (BGB IC40 combo, at 0.05 µM); -12.7% (inactive) and -20.3% (inactive) in experiment [15] (at 0.5 µM); 22.5% and 24.5% in experiment [15] (cisplatin combo, at 0.05 µM); -4.11% and -25.4% in experiment [15] (cisplatin combo, at 0.5 µM). For the same compound, the inhibition in experiment [15] (cisplatin combo, at 5 µM) is -33% and -20%; in experiment [15] (measured here: 5 uM single agent, at 5 µM), -20.1% and -35.8%; in experiment [16] (at 0.5 µM) it was -4.93% (inactive) and -17.7% (inactive); in [16] (measured here: with BGB IC20, at 0.5 µM) it was -15.5% and -21.9%; in experiment [16] (measured here: with BGB IC20, at 5 µM), 46.8% and 4.12%; in experiment [16] (measured here: with cisplatin IC20, at 0.5 µM), 14.2% and -10.7%. The inhibition in experiment [16] (measured here: with cisplatin IC20, at 5 µM) was 38.8% and 48.3%; in experiment [16] (single agent, at 5 µM), 42.9% and 23.4%; in experiment [17] (at 0.5 µM), -21.3% (inactive) and -18.7% (inactive); in experiment [17] (measured here: BGB combination, at 0.5 µM) it was -26.1% and -14.4%; in [17] (measured here: BGB combination, at 5 µM) it was 12.3% and 1.72%; in [17] (measured here: cisplatin combination, at 0.5 µM) it was -29.8% and -32%. Moreover, the inhibition in experiment [17] (measured here: cisplatin combination, at 5 µM) is 9.34% and 4.42%; in experiment [18] (at 0.5 µM), 0.96% (inactive) and 10.8% (inactive); in experiment [18] (cisplatin combination, at 0.5 µM) it was -4.86% and 4.91%; in [18] (cisplatin combination, at 5 µM) it was 90.9% and 41.3%; in experiment [18] (measured here: BGB IC40 combination 0.05 uM, at 0.05 µM), -52.6% and -17.2%; in [18] (single agent, at 5 µM) it was 58% and 51.4%. Further, the inhibition in experiment [19] (at 0.5 µM) was -4.02% (inactive) and 5.89% (inactive); in experiment [19] (cisplatin combo, at 5 µM) it was 58% and 24.2%; in experiment [19] (measured here: BGB IC40 combination, at 0.05 µM) it was -5.21% and -9.76%; in [19] (measured here: combination with cisplatin, at 0.5 µM) it was 7.09% and 6.01%; in [19] (single agent, at 5 µM), 36.2% and 26.2%.
